Assay outcomes from PubChem.
MITF inh: inhibitors of human MITF | AlphaScreen MITF homodimerization, bead proximity signal | inhibition, % at 2.6 µM | hit rate 0.91% among 650,000 | AID 1259374; in the data active = inhibition above about 50%;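 note: 0% = vehicle wells with protein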
TEAD-YAP inh: TEAD-YAP interaction inhibition | HEK-TIYL cells, TEAD-Gal4/YAP UAS-luciferase luminescence | inhibition, % at 9.12 µM | hit rate 1.4% among 640,000 | AID 1259422; in the data active = inhibition above about 32%;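 note: 0% = median of test compound wells and 100% = reference inhibitor wells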
FBW7 activator: human FBW7 E3 ligase activation, primary screen; Q969H0; AlphaScreen FBW7–phospho-cyclin E peptide binding, activator screen; normalized activity (activation), % at 26.1 µM; hit rate 0.13% among 650,000; in the data active = normalized activity above about 1.9%;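 note: purified mutant Fbw7 with reduced substrate affinity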
GPR151 activ: activates the human receptor GPR151 | activation, % at 11.2 µM | PathHunter beta-arrestin GPR151 cells, luminescence | Q8TDV0 | hit rate 1% among 650,000; in the data active = activation above about 4.9%;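 note: 0% = median of compound wells and 100% = cells with positive control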
Target sequence (Q8TDV0 whole entry, looked up): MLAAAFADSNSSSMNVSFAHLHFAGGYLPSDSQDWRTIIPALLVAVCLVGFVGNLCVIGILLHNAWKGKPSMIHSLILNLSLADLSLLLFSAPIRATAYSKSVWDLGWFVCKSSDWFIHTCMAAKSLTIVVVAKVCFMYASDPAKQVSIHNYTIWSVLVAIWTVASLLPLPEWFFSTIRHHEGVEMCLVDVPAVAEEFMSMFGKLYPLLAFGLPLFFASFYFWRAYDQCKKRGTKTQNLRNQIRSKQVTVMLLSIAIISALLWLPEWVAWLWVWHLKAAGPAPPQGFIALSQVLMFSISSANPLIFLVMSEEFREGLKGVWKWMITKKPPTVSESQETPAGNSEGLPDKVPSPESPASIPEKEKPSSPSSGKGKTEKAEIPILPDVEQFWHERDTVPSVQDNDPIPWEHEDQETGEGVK
GPR151 confirm: confirmation of human GPR151 activators | activation, % at 11.2 µM | GPR151 PathHunter beta-arrestin cells, luminescence, 90 min; % of EA-reagent control over plate median | shares compounds with GPR151 activ | 6,700 tested, under 10 active;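 active = mean percent activation across replicates above the confirmation screen cutoff of 4.91%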
GPR119 ag: counter-screen for GPR151 activators: effect on human GPR119; shares compounds with GPR151 activ; GPR119 PathHunter beta-arrestin cells, luminescence, 90 min; 0 = compound-well median, 100 = enzyme-acceptor control; activation, % at 11.2 µM; hit rate 0.3% among 6,700; AID 1508611;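 active = mean percent activation in the counterscreen above 29.09%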;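 note: counterscreen on off-target GPR119 to flag nonselective hits from the GPR151 activator screen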
Active calls of the source: *. This is a sample that favours compounds with a hit; in the whole collection about 3.5% have one here.

Screening COc1ccc(-c2noc(CC(=O)Nc3ccc(C(C)C)cc3)n2)cc1 returned MITF inh 2.3, TEAD-YAP inh -6.1, FBW7 activator 0.1, GPR151 activ 6.0*, GPR151 confirm 0.6 and GPR119 ag 2.1.
C[C@H]1NC(=O)[C@@H]2C[C@H](NCc3cccc4cccnc34)CN2C1=O was read as MITF inh 11.8, TEAD-YAP inh 3.7, FBW7 activator -0.1, GPR151 activ 8.6*, GPR151 confirm 0.2 and GPR119 ag 10.7.
`COC(=O)C1=C(C)NC(=S)NC1c1ccccc1OC` (centres undefined) gave MITF inh -14.6, TEAD-YAP inh 2.2, FBW7 activator 0.1, GPR151 activ 5.6*, GPR151 confirm 0.0 and GPR119 ag -4.2.
For CCOC(=O)N1CCC(NC(=O)c2ccc(N3CC4CC(C3)c3cccc(=O)n3C4)c(NC(=O)c3ccncc3)c2)CC1 (centres undefined) the results were MITF inh -1.5, TEAD-YAP inh -4.7, FBW7 activator -0.2, GPR151 activ 4.9*, GPR151 confirm -0.8 and GPR119 ag -12.1.
O=C(CSc1nc2cc(C(=O)NCC3CCCO3)ccc2c(=O)n1Cc1ccco1)NC1CCCC1 (centres undefined) was read as MITF inh -2.6, TEAD-YAP inh 11.1, FBW7 activator 0.0 and GPR151 activ -0.5.
`Cc1cc(C(=O)COC(=O)c2cccc(NS(C)(=O)=O)c2)c(C)n1-c1ccc(F)cc1` gave MITF inh 9.9, TEAD-YAP inh -30.4, FBW7 activator -0.1 and GPR151 activ 0.4.
O=C(NCc1ccccc1)NC1(C(=O)N2CCN(c3ncccn3)CC2)CCCCC1 was read as MITF inh 4.4, TEAD-YAP inh -7.6, FBW7 activator -0.2 and GPR151 activ -0.3.
Screening CCOc1ccc(OCc2ccc(C(=O)OC)cc2)cc1 returned MITF inh 3.3, TEAD-YAP inh -48.6, FBW7 activator 0.5 and GPR151 activ -0.5.
Screening Cc1csc(NC(=O)CSc2nnc(NC(=O)CCc3ccccc3)s2)n1 returned MITF inh -5.5, TEAD-YAP inh -5.6, FBW7 activator 0.0 and GPR151 activ -1.5.
CCOc1ccc(-c2cc(=O)c3cc(NC(=O)c4ccccc4Br)ccc3o2)cc1 was read as MITF inh -1.6, TEAD-YAP inh -39.1, FBW7 activator 0.0, GPR151 activ 5.1*, GPR151 confirm -1.1 and GPR119 ag -11.5.
`O=C(CSc1nc2ccc([N+](=O)[O-])cc2[nH]1)Nc1ccc(F)cc1` gave MITF inh 14.1, TEAD-YAP inh 7.5, FBW7 activator 0.1 and GPR151 activ 1.0.
Cc1nnc(N/N=C/c2cc(C)n(-c3ccc(F)cc3)c2C)n1N was read as MITF inh 0.1, TEAD-YAP inh 9.7, FBW7 activator -0.5, GPR151 activ 6.3*, GPR151 confirm -0.6 and GPR119 ag -14.4.
Screening CC(=O)c1ccc(NC(=O)/C(Cl)=C/c2ccccc2)cc1 returned MITF inh 12.3, TEAD-YAP inh -1.4, FBW7 activator 0.1 and GPR151 activ -0.6.
For CC(=O)c1c(C)[nH]c(C(=O)COc2cc(C)cc(C)c2)c1C the results were MITF inh 7.5, TEAD-YAP inh 6.9, FBW7 activator 0.0, GPR151 activ 5.6*, GPR151 confirm 1.3 and GPR119 ag 1.8.
Clc1ccc(-n2ncc3c(N4CCN(c5cccc(Cl)c5)CC4)ncnc32)cc1 was read as MITF inh -2.2, TEAD-YAP inh 0.5, FBW7 activator 0.1 and GPR151 activ 1.2.
CC1(C)CC(=O)C2=C(C1)OC(N)=C(C#N)C2c1c(Cl)cccc1Cl (centres undefined) was read as MITF inh -5.9, TEAD-YAP inh 4.1, FBW7 activator -0.1 and GPR151 activ 0.3.
Screening COc1ccc(S(=O)(=O)Nc2cccc(Br)c2)cc1C returned MITF inh -1.0, TEAD-YAP inh 2.4, FBW7 activator 0.0, GPR151 activ 13.5*, GPR151 confirm 1.3 and GPR119 ag 1.0.
`COc1cc(OC)cc(C(=O)NNC(=O)NC2CCCCC2)c1` gave MITF inh 10.4, TEAD-YAP inh 0.7, FBW7 activator 0.0, GPR151 activ 7.3*, GPR151 confirm -0.3 and GPR119 ag -4.1.
Screening Cc1cc(Nc2ccc3c(c2)OCO3)nc(Nc2nc3ccccc3n2C)n1 returned MITF inh -9.5, TEAD-YAP inh 0.4, FBW7 activator -0.1, GPR151 activ 7.4*, GPR151 confirm 0.4 and GPR119 ag -1.3.
Screening Cc1c(C(=O)N2CCCCCC2)sc2ncn(Cc3ccccc3Cl)c(=O)c12 returned MITF inh -4.4, TEAD-YAP inh 1.2, FBW7 activator -0.1, GPR151 activ 8.5*, GPR151 confirm -0.4 and GPR119 ag 5.5.
